Sampled rows, rich in hits. Any-hit rate of the full collection: about 8.2%.
SW480 rereplic: DNA re-replication induction in SW480 cells; Potency, µM (top dose mostly 46.1 µM), usual class: activators; SW480 DNA re-replication, Hoechst DNA content imaging, 48 h; 1.8% of 340,000 active; also: nearly all actives have a fitted effect of over 55% in size
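Hoechst fluorescence of nuclei (405 nm excitation, 500-530 nm emission) measured by plate-scanning imager after 48 hr compound exposure at 37 C; re-replication scored as increased number of nuclei with elevated intensity.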
ELG1 DNA repair: blocks ELG1-dependent DNA repair in HEK293T cells; HEK293T ELG1-luciferase reporter, luminescence, 16 h; DNA damage induced by 5-fluorouridine; Potency, µM (top dose mostly 46.1 µM), hits mostly inhibitors; 2.3% of 330,000 active; also: nearly all actives have a fitted effect of over 55% in size
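Overnight (16 hr) co-exposure of 2,000 cells/well to 5-fluorouridine and compound at 37 °C preceded detection. Luciferase was quantified via ONE-Glo luminescence; loss of signal denotes inhibition.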
KB-V1 MDR tox: kills drug-selected multidrug resistant KB-V1 cells | 3.4% of 400,000 active | Potency, µM (highest dose often 46.1 µM), usual class: cytotoxic | KB-V1 MDR cells viability, CellTiter-Glo, 72 h | AID 1347076; also: nearly all actives have a fitted effect of over 60% in size
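Cells of the MDR subline KB-V1 are plated, dosed with compound at multiple concentrations, and incubated 72 h at 37 degrees C; CellTiter-Glo is then added and luminescence read after 10 min.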
KB-3-1 cytotox: kills parental KB-3-1 adenocarcinoma cells. KB-3-1 viability, CellTiter-Glo ATP luminescence, 72 h. Potency, µM (doses to about 46.1 µM), hits mostly cytotoxic. 1.4% of 400,000 active; also: nearly all actives have a fitted effect of over 60% in size
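72 h, 37 °C compound treatment of KB-3-1 parental cells; CellTiter-Glo added, 10 min, luminescence read. Data corrected against DMSO-only plates and normalized before curve fitting.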
MCF10A rerep: inducers of DNA re-replication in MCF 10A breast cells; 2.9% of 350,000 active; Potency, µM (series often up to 46.1 µM), hits mostly activators; MCF 10A DNA re-replication, Hoechst nuclear intensity, 48 h; AID 624296; also: nearly all actives have a fitted effect of over 50% in size
Of the large screens only hits and unclear results are named; the others gave an inactive call. Calls follow the shape of the dose curve; as a rule, active = well fitted curve in the direction sought with a large enough effect; inconclusive = small, poorly fitted or top-dose-only effect, or another doubt; inactive = no such curve, though single readings can be large; an effect the other way counts as inactive or inconclusive.

O=C(NCc1cccnc1)c1cc(C2CCCCN2S(=O)(=O)c2ccc(F)cc2F)on1 (centres undefined)	none (no result: SW480 rereplic, ELG1 DNA repair, MCF10A rerep)
O=C(C[n+]1ccccc1Br)c1ccc(Cl)cc1	none (no result: SW480 rereplic, ELG1 DNA repair, MCF10A rerep)
O=S(=O)(Nc1ccc(Cl)cn1)c1ccc(F)cc1	none
CCOC(=O)c1c(C)c(C(=O)Nc2ccc(N(C)C)cc2)c(C)n1CC	SW480 rereplic 10µM, KB-V1 MDR tox 4.1µM, KB-3-1 cytotox 7.3µM, MCF10A rerep 6.5µM
CC1(C)[C@@H](O)CC[C@]2(C)[C@H]3C(=O)C=C4[C@@H]5C[C@@](C)(C(=O)O)CC[C@]5(C)CC[C@@]4(C)[C@]3(C)CC[C@@H]12	none
COC(=O)c1ccccc1NC(=O)COC(=O)c1ccccc1N=Nc1ccc(N(C)C)cc1	ELG1 DNA repair inconclusive, MCF10A rerep inconclusive
CCOC(=O)Cn1c(=NC(=O)c2ccc([N+](=O)[O-])s2)sc2ccccc21	SW480 rereplic inconclusive, KB-V1 MDR tox inconclusive, KB-3-1 cytotox 4.61µM, MCF10A rerep 3.66µM
NCCOc1ccc(C23CC4CC(CC(C4)C2)C3)cc1	ELG1 DNA repair inconclusive, KB-V1 MDR tox inconclusive, KB-3-1 cytotox inconclusive, MCF10A rerep 4.1µM
COc1cccc(N2C(N)=NC(N)=NC2(C)C)c1	KB-3-1 cytotox inconclusive, MCF10A rerep inconclusive
CC(C)CCNC(=O)CCc1nnc2n(CCCOC(C)C)c(=O)c3ccccc3n12	none
O=C(C1CCCCC1)N(Cc1cccnc1)c1nc2c(F)cccc2s1	none (no result: SW480 rereplic, ELG1 DNA repair, MCF10A rerep)
O=S(=O)(c1ccc(Oc2ccc(Br)cc2F)nc1)N1CCCCC1	SW480 rereplic inconclusive, ELG1 DNA repair inconclusive, KB-V1 MDR tox 23µM, KB-3-1 cytotox inconclusive
CCOC(=O)N1CCN(C(=O)c2cnn3c(C(F)(F)F)cc(-c4cccs4)nc23)CC1	ELG1 DNA repair 6.5µM
Cc1ccc(N/C(N)=N/c2nc(C)cc(N3CCCCC3)n2)c(C)c1	SW480 rereplic inconclusive, ELG1 DNA repair 16µM, KB-V1 MDR tox 10µM, KB-3-1 cytotox 16µM, MCF10A rerep 18µM
COC(=O)N(C)C[C@@H]1OCc2cn(nn2)CCCC(=O)N([C@@H](C)CO)C[C@H]1C	none (no result: SW480 rereplic, ELG1 DNA repair, MCF10A rerep)
CC(C)CNS(=O)(=O)c1ccc(S(=O)(=O)N2CCC3(CC2)OCCO3)cc1	SW480 rereplic 0.18µM, ELG1 DNA repair inconclusive, KB-V1 MDR tox 15µM
COc1ccccc1-c1nnc(C2CCN(S(=O)(=O)c3ccc(CC(C)C)cc3)CC2)o1	none (no result: SW480 rereplic, ELG1 DNA repair, MCF10A rerep)
COc1ccc(C2CC(C(F)(F)F)n3ncc(C(=O)Nc4cccc(O)c4)c3N2)cc1OC (centres undefined)	ELG1 DNA repair 14.6µM
O=C(NCCS(=O)(=O)NCc1cccnc1)c1ccccc1	none
CC(=O)/C=C/n1c(=S)oc2ccccc21	ELG1 DNA repair inconclusive, KB-V1 MDR tox 16µM, KB-3-1 cytotox inconclusive, MCF10A rerep 3.3µM
O=C(CN1C(=O)CC(c2ccco2)Sc2ccccc21)Nc1ccc(C(F)(F)F)cc1 (centres undefined)	KB-V1 MDR tox inconclusive (no result: SW480 rereplic, ELG1 DNA repair, MCF10A rerep)
Cc1cc(C)c(NC(=O)C2CC(=O)N(Cc3ccccc3)C2)c(C)c1 (centres undefined)	SW480 rereplic 16µM
COc1ccc(Cc2nnc(SCC(=O)N(C)CC(=O)Nc3ccc(C)cc3)o2)cc1	ELG1 DNA repair inconclusive, KB-V1 MDR tox inconclusive
CCN1CC=C2C(C1)C(c1ccc(Cl)s1)C(C#N)=C(N)C2(C#N)C#N (centres undefined)	KB-V1 MDR tox 14.6µM
Cc1ccnn1CCSCC(=O)O	MCF10A rerep 21µM
COc1cc(NC(=O)Nc2nnc([C@H]3C[C@H](O)[C@@H](CO)O3)s2)cc(OC)c1	none (no result: SW480 rereplic, ELG1 DNA repair, MCF10A rerep)
COc1ccc2c(c1)c1c(c(=O)n(-c3ccccc3C)c(=O)n1CC(=O)NCc1ccc(C)cc1)n2C	none (no result: SW480 rereplic, ELG1 DNA repair, MCF10A rerep)
Cc1nc2ccccc2nc1-c1csc(-c2ccccc2)n1	KB-V1 MDR tox inconclusive (no result: SW480 rereplic, ELG1 DNA repair, MCF10A rerep)
O=C(CN1CCN(Cc2ccccc2)CC1)N1CCCc2c1c(=O)oc1ccc(O)cc21	KB-V1 MDR tox 14.6µM, KB-3-1 cytotox inconclusive, MCF10A rerep 20.6µM
CCCn1nc(C(=O)NC2CCCC2)c2ccccc2c1=O	ELG1 DNA repair inconclusive
O=C(NC1(C(F)(F)F)C(=O)Nc2c1c(=O)[nH]c(=O)n2-c1ccc(F)cc1)c1ccccc1 (centres undefined)	KB-V1 MDR tox inconclusive (no result: SW480 rereplic, ELG1 DNA repair, MCF10A rerep)
Cc1ccc(C(=O)OCC(=O)NC2CCCC2)cc1C	none
CCOc1c(Cl)cc(C(=O)Nc2ccccc2-c2ccccc2)cc1Cl	KB-V1 MDR tox 20.6µM, KB-3-1 cytotox inconclusive
CCOC(=O)c1ccc(NC(=S)N2CCN(C)CC2)cc1	MCF10A rerep inconclusive
Cc1nc2sc(C(N)=O)c(N)c2c2c1CCCC2	SW480 rereplic inconclusive, ELG1 DNA repair inconclusive, KB-V1 MDR tox 21µM, MCF10A rerep inconclusive
O=C(NCCCN1CCN(CCCNC(=O)c2ccc(F)cc2)CC1)c1ccc(F)cc1	none
COc1ccc(Cc2nnc(SCc3ccc([N+](=O)[O-])cc3)o2)cc1	ELG1 DNA repair 23µM, KB-V1 MDR tox inconclusive, KB-3-1 cytotox inconclusive
Cc1[nH]n(-c2ccccc2)c(=O)c1/C=N/NC(=O)COc1ccccc1[N+](=O)[O-]	SW480 rereplic 13µM, KB-V1 MDR tox inconclusive, KB-3-1 cytotox inconclusive, MCF10A rerep inconclusive
CCC(=O)OC1=CN(Cc2ccccc2)S(=O)(=O)c2ccccc21	none (no result: SW480 rereplic, ELG1 DNA repair, MCF10A rerep)
COc1ccc(OC)c(CCNC(=O)C(C)n2c(C)c3cnn(-c4ccccc4)c(=O)c3c2C)c1 (centres undefined)	KB-V1 MDR tox inconclusive (no result: SW480 rereplic, ELG1 DNA repair, MCF10A rerep)
CCOc1ccc(NC(=O)COC(=O)c2c(OC)cccc2OC)cc1	none
O=C(N1CCOCC1)C12OC3CC(CC(C3)O1)O2	none (no result: SW480 rereplic, ELG1 DNA repair, MCF10A rerep)
Cc1ccc(-c2nnc(-c3ccc4ccccc4c3)o2)cc1	SW480 rereplic inconclusive, KB-3-1 cytotox inconclusive, MCF10A rerep 6.5µM (no result: ELG1 DNA repair)
Cn1nccc1NC(=O)CSCC(=O)O	ELG1 DNA repair inconclusive, MCF10A rerep 8.2µM
C=CCN=C1N[C@@H](c2ccc(Br)cc2)C(C(=O)OC)=C(C)N1Cc1ccccc1	none (no result: SW480 rereplic, ELG1 DNA repair, MCF10A rerep)
CCOc1ccc(C(c2c(O)cc(C)n(CCOC)c2=O)N2CCN(c3ccc(F)cc3)CC2)cc1 (centres undefined)	KB-V1 MDR tox inconclusive (no result: SW480 rereplic, ELG1 DNA repair, MCF10A rerep)
C=C1C=C(C(F)F)n2ncc(C(=O)NCc3ccccc3OC)c2N1	none (no result: SW480 rereplic, ELG1 DNA repair, MCF10A rerep)
Cc1nc(N(C)C2CCCCC2)c2nnn(Cc3ccc(F)cc3)c2n1	KB-V1 MDR tox inconclusive (no result: SW480 rereplic, ELG1 DNA repair, MCF10A rerep)
COc1cccc(Nc2nc3cc(C)ccc3nc2NS(=O)(=O)c2ccc(Cl)cc2)c1	KB-V1 MDR tox 15µM, KB-3-1 cytotox inconclusive (no result: SW480 rereplic, ELG1 DNA repair, MCF10A rerep)
N#Cc1ccccc1Oc1ccc(S(=O)(=O)N2CCCCC2)cn1	ELG1 DNA repair inconclusive, KB-V1 MDR tox inconclusive
